PubChem BioAssay AID602197 (NMMLSC, 2012)
The other results are listed elsewhere or left out. Activity calls are given as the source filed them. No stated cut-off is given here; in the data, active means response above about 24%; inactive means the rest.

Assay: V-ATPase regulators in yeast, one dose – S. cerevisiae, pH-sensitive GFP, second cherry-pick, confirmation (AID 602197);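 further: plate controls were vehicle wells for no effect and positive control wells for full effect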
Details: S. cerevisiae pHLuorin cytosolic pH, V-ATPase proton transport; at 10 µM; active compounds read high

Row | SMILES | response
1 | OCc1nc(CO)n(Cc2ccccc2)n1 | -7.16% (inactive)
2 | Cc1ccc2nc(-c3ccncc3)cc(C(=O)Nc3ccc(OC(F)F)cc3)c2c1 | 2.3% (inactive)
3 | CCOC(=O)COc1cc(O)c2c(=O)cc(-c3ccccc3)oc2c1 | -3.04% (inactive)
4 | COc1cccc(OC)c1C(=O)OCC(=O)/C(C#N)=C(\C)N | -0.01% (inactive)
5 | CCOc1ccc(CCNC(=O)C2=C(C)C(=O)OC23CCC(C)CC3)cc1OCC (stereo not drawn) | 5.21% (inactive)
6 | CCCCNc1ccc(C(=O)Nc2cccc(C)n2)cc1[N+](=O)[O-] | 2.43% (inactive)
7 | O=C(O/N=C(/c1ccccc1)c1ccncc1)c1ccccc1[N+](=O)[O-] | 4.81% (inactive)
8 | O=C1c2ccccc2C(=O)N1CCCCCCN1C(=O)c2ccccc2C1=O | 2.04% (inactive)
9 | Cc1cc(OC(=O)c2ccccc2)c([N+](=O)[O-])c(=O)[nH]1 | 1.38% (inactive)
10 | O=C(NC1CCN(Cc2ccccc2)CC1)c1cc(Br)c(Br)[nH]1 | 2.14% (inactive)
11 | CCOC(=O)CNC(=O)CSc1nnc(COc2ccc(Cl)cc2)n1CC | -1.08% (inactive)
12 | O=C1Oc2ccccc2C(=O)/C1=C/c1ccccc1O | 91.4% (active)
13 | Cc1cc(=O)[nH]c(N/N=C/c2c(C)nn(-c3ccccc3Cl)c2Cl)n1 | -0.02% (inactive)
14 | COc1cc2c(cc1/C=C1/NC(=O)N(c3ccccc3)C1=O)OCO2 | -0.72% (inactive)
15 | CCOC(=O)Cn1c(-c2cccnc2Cl)nc2ccccc21 | 1.29% (inactive)
16 | O=C(COC(=O)c1ccccc1Br)Nc1nnc(-c2ccccc2)o1 | 3.01% (inactive)
17 | Cc1ccnc(SCC(=O)Nc2cccc(S(=O)(=O)N3CCOCC3)c2)n1 | 0.72% (inactive)
18 | COc1ccc(N2CCN(C(=O)/C(C#N)=C/c3ccccc3)CC2)cc1 | -3.48% (inactive)
19 | Cc1cc(CO)nn1-c1ccc([N+](=O)[O-])cc1 | 2.63% (inactive)
20 | Nc1ccc(C(=O)NCc2ccccc2)cc1 | -2.67% (inactive)
21 | CC1=NN(c2ccc(Cl)c(C(=O)O)c2)C(=O)/C1=C/c1ccc(-c2ccccc2[N+](=O)[O-])o1 | 1.31% (inactive)
22 | COC(=O)c1c(-c2ccc(C)cc2)csc1N | 0.92% (inactive)
23 | COC(=O)COc1ccc2c(=O)c(Oc3ccccc3Br)coc2c1 | -1.59% (inactive)
